Measured values from the supplement of paper PMC10849652.
About 8,800 targets were measured; listed, in parts, are those with a hit and a random draw of the rest. About 0.5% of all pairs of compound and target were hits.

Experiments:
Test in all cases: log2 fold change, soluble protein after heating vs DMSO (PISA); higher = thermal stabilisation; K562 lysate, 10 uM; active = over 0.2 and 3.5 SD of the protein, either way, in both replicates (recomputed)
erlotinib = compound: C#Cc1cccc(Nc2ncnc3cc(OCCOC)c(OCCOC)cc23)c1 [erlotinib]
Method in brief: (§1)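 The values are log-two fold changes in thermal stability compared with solvent controls and come from duplicates. They were obtained by TMTpro 16plex LC-MS/MS, with channel sums equalised, on the supernatant after 21,000xg for 90 min. That supernatant came from crude K562 extract at 1 mg/mL protein treated with 10 μM compound for 30 min, heated for 3 min across 48°C-58°C, pooled and brought to 0.5% NP-40 at 4°C.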

[1] = compound: C/C(=N\NC(=O)C1=CC(=CC=C1)S(=O)(=O)N2CCOCC2)/C3=C(C=CC(=C3)Cl)O
Method in brief: as §1

[2] = compound: C1=CC(=CC=C1C2=NC3=C(N2)C=C(C=C3)C(=O)N)OC4=CC=C(C=C4)Cl
Method in brief: as §1

[3] = compound: C1=CC2=C(C=CC(=C2)/C=C\3/C(=O)NC(=NCC4=CC=CS4)S3)N=C1
Method in brief: as §1

[4] = compound: C1=CC2=NC=CN=C2C=C1/C=C/3\C(=O)NC(=O)S3
Method in brief: as §1

[5] = compound: C1=CC=C(C=C1)C2=NC(=C(N2)C3=CC=NC=C3)C4=CC(=C(C=C4)Cl)O
Method in brief: as §1

[6] = compound: C1=CC=C2C(=C1)C3=NNC4=CC=CC(=C43)C2=O
Method in brief: as §1

[7] = compound: C1CCN(C1)C(=O)NC2=CC=CC(=C2)NC3=NC=C(C(=N3)NCCC4=CN=CN4)Br
Method in brief: as §1

[8] = compound: C1CN(CCC1(CC2=CC=C(C=C2)Cl)N)C3=NC=NC4=C3C=CN4
Method in brief: as §1

IRAK-1-4 Inhibitor I = compound: C1COCCN1CCN2C3=CC=CC=C3N=C2NC(=O)C4=CC(=CC=C4)[N+](=O)[O-] [IRAK-1-4 Inhibitor I]
Method in brief: as §1

Measured: log2 fold change

PRC1 (UniProt O43663)
inactive: erlotinib 0.026 | [1] 0.027 | [2] 0.013 | [3] -0.026 | [4] -0.004 | [5] 0.059 | [6] -0.054 | [7] -0.011 | [8] 0.126 | IRAK-1-4 Inhibitor I 0.008

PDIA4 (UniProt P13667)
UniProt P13667, sequence (P13667 whole entry, looked up): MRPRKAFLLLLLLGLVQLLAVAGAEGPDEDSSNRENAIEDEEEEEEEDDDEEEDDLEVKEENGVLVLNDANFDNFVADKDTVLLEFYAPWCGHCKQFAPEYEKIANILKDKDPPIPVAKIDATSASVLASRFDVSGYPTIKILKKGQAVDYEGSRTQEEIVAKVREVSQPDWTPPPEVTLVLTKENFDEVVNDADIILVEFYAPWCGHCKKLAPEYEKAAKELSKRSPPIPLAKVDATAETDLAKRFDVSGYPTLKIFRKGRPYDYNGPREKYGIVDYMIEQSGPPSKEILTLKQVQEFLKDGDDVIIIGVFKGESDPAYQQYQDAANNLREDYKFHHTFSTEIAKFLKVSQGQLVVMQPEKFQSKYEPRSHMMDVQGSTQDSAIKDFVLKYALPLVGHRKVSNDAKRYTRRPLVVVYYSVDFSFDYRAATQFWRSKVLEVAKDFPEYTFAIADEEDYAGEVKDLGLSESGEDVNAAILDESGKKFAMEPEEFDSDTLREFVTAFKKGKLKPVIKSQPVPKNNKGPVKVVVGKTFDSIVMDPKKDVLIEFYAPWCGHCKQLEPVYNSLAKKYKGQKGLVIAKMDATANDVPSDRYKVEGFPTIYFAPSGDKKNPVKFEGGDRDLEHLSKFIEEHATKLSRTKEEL
inactive: erlotinib -0.011 | [1] 0.062 | [2] 0.005 | [3] -0.017 | [4] -0.008 | [5] 0.006 | [6] 0 | [7] 0.04 | [8] 0.007 | IRAK-1-4 Inhibitor I -0.001

PICALM (UniProt H0YEH1)
inactive: erlotinib -0.004 | [1] -0.111 | [2] 0.053 | [3] 0.066 | [4] -0.021 | [5] -0.015 | [6] 0.106 | [7] -0.219 | [8] -0.333 | IRAK-1-4 Inhibitor I 0.053

PYCR2 (UniProt Q96C36)
inactive: erlotinib -0.013 | [1] 0.014 | [2] 0.011 | [3] -0.005 | [4] -0.013 | [5] 0.003 | [6] -0.04 | [7] 0.007 | [8] 0.01 | IRAK-1-4 Inhibitor I 0.031

PI4KA (UniProt P42356)
inactive: erlotinib 0.018 | [1] -0.014 | [2] -0.055 | [3] 0.035 | [4] 0.075 | [5] -0.028 | [6] -0.027 | [7] -0.021 | [8] 0.02 | IRAK-1-4 Inhibitor I -0.003

PI4KB (UniProt Q9UBF8)
inactive: erlotinib 0.017 | [1] -0.108 | [2] -0.011 | [3] 0.038 | [4] 0.173 | [5] 0.011 | [6] 0.193 | [7] 0.01 | [8] -0.065 | IRAK-1-4 Inhibitor I -0.003

PUF60 (UniProt Q9UHX1)
inactive: erlotinib 0.001 | [1] 0.003 | [2] -0.01 | [3] 0.011 | [4] -0.018 | [5] -0.018 | [6] 0.01 | [7] 0.003 | [8] 0.003 | IRAK-1-4 Inhibitor I -0.023

PREP (UniProt P48147)
inactive: erlotinib 0.026 | [1] -0.016 | [2] 0.028 | [3] -0.007 | [4] -0.002 | [5] 0.002 | [6] -0.002 | [7] -0.024 | [8] 0.014 | IRAK-1-4 Inhibitor I -0.007

PRPH isoform 2 (UniProt P41219)
inactive: erlotinib -0.007 | [1] 0.042 | [2] -0.025 | [3] -0.032 | [4] 0.066 | [5] -0.001 | [6] -0.114 | [7] 0.072 | [8] -0.005 | IRAK-1-4 Inhibitor I -0.011

PRKCA (UniProt P17252)
inactive: erlotinib 0.031 | [1] -0.086 | [2] -0.019 | [3] 0.108 | [4] 0 | [5] 0.044 | [6] -0.088 | [7] -0.037 | [8] 0.044 | IRAK-1-4 Inhibitor I 0.005

PPP1R12B isoform 6 (UniProt O60237)
inactive: erlotinib -0.081 | [1] 0.025 | [2] -0.103 | [3] -0.08 | [4] 0.057 | [5] -0.053 | [6] -0.07 | [7] -0.123 | [8] 0.037 | IRAK-1-4 Inhibitor I 0.153

PGPEP1 (UniProt Q9NXJ5)
UniProt Q9NXJ5, sequence (Q9NXJ5 whole entry, looked up): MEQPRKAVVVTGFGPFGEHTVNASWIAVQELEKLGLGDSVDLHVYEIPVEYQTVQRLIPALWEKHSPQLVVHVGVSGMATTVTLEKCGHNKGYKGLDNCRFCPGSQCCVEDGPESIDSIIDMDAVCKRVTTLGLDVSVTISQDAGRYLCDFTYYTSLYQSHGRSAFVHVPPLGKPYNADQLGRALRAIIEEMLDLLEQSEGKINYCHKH
inactive: erlotinib -0.003 | [1] 0.102 | [2] -0.053 | [3] -0.046 | [4] 0.013 | [5] 0.014 | [6] -0.018 | [7] -0.059 | [8] 0.001 | IRAK-1-4 Inhibitor I -0.003

PMS1 (UniProt P54277)
UniProt P54277, sequence (P54277 whole entry, looked up): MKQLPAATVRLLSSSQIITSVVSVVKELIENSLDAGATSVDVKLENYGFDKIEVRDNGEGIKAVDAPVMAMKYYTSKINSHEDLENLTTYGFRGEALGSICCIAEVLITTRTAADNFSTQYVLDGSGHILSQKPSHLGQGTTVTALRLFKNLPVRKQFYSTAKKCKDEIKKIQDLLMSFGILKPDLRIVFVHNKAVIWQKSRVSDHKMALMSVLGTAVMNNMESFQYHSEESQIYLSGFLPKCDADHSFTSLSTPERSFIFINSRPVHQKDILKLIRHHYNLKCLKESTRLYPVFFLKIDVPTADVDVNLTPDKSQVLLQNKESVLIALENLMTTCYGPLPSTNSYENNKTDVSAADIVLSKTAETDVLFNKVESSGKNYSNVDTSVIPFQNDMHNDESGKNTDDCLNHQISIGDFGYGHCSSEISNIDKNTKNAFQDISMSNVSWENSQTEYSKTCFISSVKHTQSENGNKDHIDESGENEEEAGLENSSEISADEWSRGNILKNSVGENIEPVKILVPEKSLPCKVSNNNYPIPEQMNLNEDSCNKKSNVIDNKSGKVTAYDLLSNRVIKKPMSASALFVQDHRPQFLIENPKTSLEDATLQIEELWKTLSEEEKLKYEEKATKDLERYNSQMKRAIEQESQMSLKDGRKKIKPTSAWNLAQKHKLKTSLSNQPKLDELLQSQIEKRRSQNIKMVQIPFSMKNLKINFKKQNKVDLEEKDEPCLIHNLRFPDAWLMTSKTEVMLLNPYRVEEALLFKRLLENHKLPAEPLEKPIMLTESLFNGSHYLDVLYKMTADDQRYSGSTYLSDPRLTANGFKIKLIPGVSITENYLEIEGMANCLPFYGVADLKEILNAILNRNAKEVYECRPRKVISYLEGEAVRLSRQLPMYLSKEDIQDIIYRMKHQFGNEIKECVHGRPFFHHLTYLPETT
inactive: erlotinib -0.024 | [1] 0.012 | [2] 0.041 | [3] -0.002 | [4] 0.106 | [5] 0.03 | [6] -0.094 | [7] -0.002 | [8] 0.016 | IRAK-1-4 Inhibitor I -0.027

PSMB9 (UniProt P28065)
UniProt P28065, sequence (P28065 whole entry, looked up): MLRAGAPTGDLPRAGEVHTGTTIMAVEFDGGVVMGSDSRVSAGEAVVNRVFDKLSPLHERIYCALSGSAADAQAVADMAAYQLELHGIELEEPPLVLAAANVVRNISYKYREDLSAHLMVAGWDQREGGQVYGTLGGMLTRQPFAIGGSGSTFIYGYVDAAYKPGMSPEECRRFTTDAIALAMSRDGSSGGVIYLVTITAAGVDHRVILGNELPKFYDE
inactive: erlotinib 0.02 | [1] -0.112 | [2] 0.008 | [3] -0.062 | [4] -0.08 | [5] -0.061 | [6] 0.033 | [7] -0.084 | [8] 0.084 | IRAK-1-4 Inhibitor I -0.048

PFKP (UniProt Q01813)
UniProt Q01813, sequence (Q01813 whole entry, looked up): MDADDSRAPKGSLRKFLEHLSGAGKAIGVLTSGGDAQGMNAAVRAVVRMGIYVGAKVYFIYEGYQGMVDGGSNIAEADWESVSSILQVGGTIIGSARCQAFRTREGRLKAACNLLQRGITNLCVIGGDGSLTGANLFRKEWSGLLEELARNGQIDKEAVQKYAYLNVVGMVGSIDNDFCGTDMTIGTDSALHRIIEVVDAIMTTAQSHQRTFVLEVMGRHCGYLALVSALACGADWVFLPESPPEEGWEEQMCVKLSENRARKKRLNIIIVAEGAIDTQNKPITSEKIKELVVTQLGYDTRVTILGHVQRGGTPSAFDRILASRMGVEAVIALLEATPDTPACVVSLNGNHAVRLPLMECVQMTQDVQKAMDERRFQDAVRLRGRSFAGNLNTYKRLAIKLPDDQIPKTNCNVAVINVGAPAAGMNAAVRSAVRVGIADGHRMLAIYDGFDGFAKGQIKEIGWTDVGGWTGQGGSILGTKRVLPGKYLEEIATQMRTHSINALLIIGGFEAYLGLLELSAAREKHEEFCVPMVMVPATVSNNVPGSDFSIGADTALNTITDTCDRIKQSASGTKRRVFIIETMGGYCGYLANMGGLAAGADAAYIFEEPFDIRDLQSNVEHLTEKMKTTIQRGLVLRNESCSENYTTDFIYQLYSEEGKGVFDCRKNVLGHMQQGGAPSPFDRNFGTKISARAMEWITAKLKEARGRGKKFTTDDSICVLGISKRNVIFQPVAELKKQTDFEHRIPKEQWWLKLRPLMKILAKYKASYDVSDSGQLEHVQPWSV
inactive: erlotinib -0.01 | [1] -0.006 | [2] 0.019 | [3] -0.001 | [4] -0.01 | [5] 0 | [6] 0.032 | [7] 0.033 | [8] 0.031 | IRAK-1-4 Inhibitor I -0.003

PYURF (UniProt Q96I23)
UniProt Q96I23, sequence (Q96I23 whole entry, looked up): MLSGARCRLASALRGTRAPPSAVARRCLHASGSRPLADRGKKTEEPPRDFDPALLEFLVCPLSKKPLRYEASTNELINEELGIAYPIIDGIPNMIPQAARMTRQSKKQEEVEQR
inactive: erlotinib -0.019 | [1] 0.113 | [2] 0.117 | [3] 0.056 | [4] 0.087 | [5] -0.09 | [6] -0.108 | [7] 0.035 | [8] 0.07 | IRAK-1-4 Inhibitor I -0.086

PTGR2 (UniProt Q8N8N7)
inactive: erlotinib 0.01 | [1] 0.064 | [2] 0.001 | [3] 0.065 | [4] -0.041 | [5] 0.054 | [6] 0.016 | [7] 0.015 | [8] 0.001 | IRAK-1-4 Inhibitor I -0.035

PES1 (UniProt O00541)
UniProt O00541, sequence (O00541 whole entry, looked up): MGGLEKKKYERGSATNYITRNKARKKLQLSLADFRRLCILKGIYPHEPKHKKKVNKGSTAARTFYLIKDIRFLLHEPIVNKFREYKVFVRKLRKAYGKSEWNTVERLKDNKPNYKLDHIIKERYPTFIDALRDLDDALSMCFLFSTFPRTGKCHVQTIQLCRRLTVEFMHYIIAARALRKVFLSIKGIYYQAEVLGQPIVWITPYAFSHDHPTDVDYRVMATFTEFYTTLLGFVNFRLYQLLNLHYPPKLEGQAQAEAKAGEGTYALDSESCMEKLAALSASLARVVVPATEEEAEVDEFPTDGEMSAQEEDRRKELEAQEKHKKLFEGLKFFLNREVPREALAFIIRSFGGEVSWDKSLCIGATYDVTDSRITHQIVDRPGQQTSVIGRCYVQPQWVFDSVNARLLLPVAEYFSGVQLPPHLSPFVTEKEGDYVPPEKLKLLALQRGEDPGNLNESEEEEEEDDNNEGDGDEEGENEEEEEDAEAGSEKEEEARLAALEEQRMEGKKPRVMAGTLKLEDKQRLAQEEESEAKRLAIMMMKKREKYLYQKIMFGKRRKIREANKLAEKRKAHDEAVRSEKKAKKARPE
inactive: erlotinib 0 | [1] -0.071 | [2] -0.014 | [3] -0.044 | [4] -0.001 | [5] 0.001 | [6] -0.012 | [7] 0.025 | [8] -0.056 | IRAK-1-4 Inhibitor I 0.037

PTK2 (UniProt Q05397)
inactive: erlotinib -0.018 | [1] -0.009 | [2] 0.045 | [3] -0.031 | [4] -0.045 | [5] -0.02 | [6] 0.271 | [7] 0.32 | [8] -0.045 | IRAK-1-4 Inhibitor I 0.22

PTS (UniProt Q03393)
inactive: erlotinib -0.018 | [1] -0.112 | [2] -0.018 | [3] 0.034 | [4] 0.001 | [5] 0.074 | [6] -0.023 | [7] -0.069 | [8] 0.002 | IRAK-1-4 Inhibitor I 0.028

PGLS (UniProt O95336)
UniProt O95336, sequence (O95336 whole entry, looked up): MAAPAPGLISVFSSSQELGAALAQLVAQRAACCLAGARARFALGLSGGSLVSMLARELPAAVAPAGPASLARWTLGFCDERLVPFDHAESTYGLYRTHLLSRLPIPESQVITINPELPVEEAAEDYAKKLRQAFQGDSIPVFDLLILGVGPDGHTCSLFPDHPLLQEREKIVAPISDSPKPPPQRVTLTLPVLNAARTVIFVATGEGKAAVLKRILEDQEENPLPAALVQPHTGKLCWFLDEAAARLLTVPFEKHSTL
inactive: erlotinib -0.019 | [1] -0.026 | [2] -0.08 | [3] -0.039 | [4] -0.039 | [5] -0.077 | [6] -0.04 | [7] -0.112 | [8] 0.025 | IRAK-1-4 Inhibitor I -0.043

PDCD4 (UniProt Q53EL6)
UniProt Q53EL6, sequence (Q53EL6 whole entry, looked up): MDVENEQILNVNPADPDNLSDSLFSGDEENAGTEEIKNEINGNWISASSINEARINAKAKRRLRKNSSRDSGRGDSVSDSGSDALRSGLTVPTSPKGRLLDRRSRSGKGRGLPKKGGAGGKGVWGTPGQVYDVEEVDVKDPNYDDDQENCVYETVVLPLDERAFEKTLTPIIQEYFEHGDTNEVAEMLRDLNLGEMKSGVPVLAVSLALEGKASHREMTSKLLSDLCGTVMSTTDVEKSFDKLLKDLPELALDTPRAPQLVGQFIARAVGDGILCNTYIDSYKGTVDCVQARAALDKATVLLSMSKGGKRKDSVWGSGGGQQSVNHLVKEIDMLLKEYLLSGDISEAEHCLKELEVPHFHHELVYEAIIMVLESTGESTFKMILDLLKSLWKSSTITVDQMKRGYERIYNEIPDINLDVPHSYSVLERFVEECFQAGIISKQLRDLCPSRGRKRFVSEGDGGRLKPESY
inactive: erlotinib 0 | [1] -0.052 | [2] -0.02 | [3] -0.003 | [4] -0.004 | [5] -0.026 | [6] 0.014 | [7] -0.011 | [8] 0.008 | IRAK-1-4 Inhibitor I 0.015

PRIMPOL (UniProt Q96LW4)
inactive: erlotinib -0.063 | [1] 0.007 | [2] -0.02 | [3] -0.025 | [4] 0.076 | [5] -0.013 | [6] 0.019 | [7] 0.009 | [8] -0.046 | IRAK-1-4 Inhibitor I 0.059

PHACTR4 isoform 2 (UniProt Q8IZ21)
inactive: erlotinib 0.003 | [1] -0.02 | [2] 0.012 | [3] -0.004 | [4] -0.021 | [5] 0.021 | [6] 0.013 | [7] -0.017 | [8] 0.052 | IRAK-1-4 Inhibitor I 0.011

PRKCD (UniProt Q05655)
UniProt Q05655, sequence (Q05655 whole entry, looked up): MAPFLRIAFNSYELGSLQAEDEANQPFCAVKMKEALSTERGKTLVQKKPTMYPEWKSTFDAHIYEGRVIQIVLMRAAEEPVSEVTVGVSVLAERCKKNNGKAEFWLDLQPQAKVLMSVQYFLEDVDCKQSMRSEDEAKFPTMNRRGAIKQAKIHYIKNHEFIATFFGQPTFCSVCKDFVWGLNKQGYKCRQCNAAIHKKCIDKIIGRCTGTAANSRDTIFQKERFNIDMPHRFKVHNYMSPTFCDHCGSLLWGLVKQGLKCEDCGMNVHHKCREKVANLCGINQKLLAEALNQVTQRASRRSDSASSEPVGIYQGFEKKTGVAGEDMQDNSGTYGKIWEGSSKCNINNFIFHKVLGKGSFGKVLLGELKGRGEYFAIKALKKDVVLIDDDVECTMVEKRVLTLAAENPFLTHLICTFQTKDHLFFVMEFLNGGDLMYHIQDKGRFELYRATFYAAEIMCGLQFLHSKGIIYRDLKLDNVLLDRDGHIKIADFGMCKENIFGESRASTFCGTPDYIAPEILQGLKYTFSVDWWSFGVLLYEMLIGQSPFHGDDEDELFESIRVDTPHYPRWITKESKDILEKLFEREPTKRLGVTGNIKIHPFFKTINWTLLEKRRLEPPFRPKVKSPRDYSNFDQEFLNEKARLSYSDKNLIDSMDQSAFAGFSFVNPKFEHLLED
inactive: erlotinib -0.041 | [1] 0.016 | [2] -0.035 | [3] -0.047 | [4] -0.01 | [5] 0.006 | [6] -0.023 | [7] -0.069 | [8] 0.019 | IRAK-1-4 Inhibitor I 0.013

PPP2R3C (UniProt Q969Q6)
inactive: erlotinib -0.061 | [1] -0.009 | [2] -0.126 | [3] -0.025 | [4] -0.019 | [5] 0.033 | [6] -0.032 | [7] -0.023 | [8] -0.035 | IRAK-1-4 Inhibitor I -0.018

PPP2R5C isoform 5 (UniProt Q13362)
inactive: erlotinib -0.013 | [1] -0.025 | [2] -0.009 | [3] -0.025 | [4] 0.016 | [5] -0.002 | [6] -0.039 | [7] 0.01 | [8] 0.027 | IRAK-1-4 Inhibitor I 0.013

PPP2R5C isoform 4 (UniProt Q13362)
inactive: erlotinib 0.025 | [1] -0.048 | [2] -0.054 | [3] -0.012 | [4] -0.009 | [5] 0.044 | [6] -0.01 | [7] 0.046 | [8] 0.08 | IRAK-1-4 Inhibitor I 0.002

POMP (UniProt Q9Y244)
inactive: erlotinib 0.058 | [1] -0.022 | [2] -0.001 | [3] 0.05 | [4] -0.003 | [5] -0.024 | [6] -0.08 | [7] -0.099 | [8] 0.048 | IRAK-1-4 Inhibitor I -0.023

PCBP3 (UniProt P57721)
inactive: erlotinib 0.005 | [1] 0.028 | [2] 0.021 | [3] -0.031 | [4] 0.02 | [5] 0.02 | [6] 0.029 | [7] -0.003 | [8] 0.021 | IRAK-1-4 Inhibitor I -0.005
